Assay outcomes from PubChem.
Compounds with a hit are over-represented: about 3.5% of the library has one in this group of screens.
NS1 function inh = blocks influenza NS1 protein function; Potency, µM (series often up to 46.1 µM), for the others: at the top dose activity, positive = more growth; 270,000 tested, 0.4% active; calls by dose curve; note: actives are rising curves; nearly all actives have a fitted effect of over 50% in size
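Compounds were scored for reversing the slow growth caused by influenza A NS1 in S. cerevisiae, measured by optical density at 600 nm. Assay medium contained 2% galactose at pH 6.0; NS1-free yeast of the same strain were the positive control.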
FBPA Giardia inh = inhibitors of Giardia lamblia fructose-1,6-bisphosphate aldolase; A8B2U2; purified Giardia FBPA; Potency, µM (top dose mostly 59.6 µM), inactives show at the top dose activity, negative = inhibition, actives largely listed as inhibitors; 290,000 tested, 0.71% active; AID 2451; note: % is set by controls: 0 for no effect and ±100 for the full control effect; nearly all actives have a fitted effect of over 55% in size
Target sequence (A8B2U2 whole entry, looked up): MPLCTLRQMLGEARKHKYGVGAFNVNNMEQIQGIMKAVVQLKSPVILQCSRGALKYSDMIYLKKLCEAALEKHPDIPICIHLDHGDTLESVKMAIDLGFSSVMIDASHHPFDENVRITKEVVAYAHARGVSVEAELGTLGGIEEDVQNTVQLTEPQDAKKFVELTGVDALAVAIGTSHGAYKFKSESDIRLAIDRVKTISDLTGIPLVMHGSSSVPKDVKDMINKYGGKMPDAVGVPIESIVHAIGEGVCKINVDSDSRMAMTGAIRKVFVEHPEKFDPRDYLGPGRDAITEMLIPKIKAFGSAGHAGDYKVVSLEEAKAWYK
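Giardia FBPA (40 nM reagent) was preincubated 10 min at RT with compound (up to 57.5 uM final), then substrate plus GAPDH/TPI/NAD/arsenate coupling system with diaphorase/resazurin was added; resorufin fluorescence (525/598 nm) was read after 20 min.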
Sm TGR inh = blocks Schistosoma mansoni thioredoxin glutathione reductase | Q962Y6 | 360,000 tested, 3% active | purified TGR, DTNB reduction, TNB absorbance 405 nm | Potency, µM (series often up to 114 µM), for the others: at the highest dose activity change, negative = inhibition, usual class: inhibitors | AID 485364; note: % is set by controls: 0 for no effect and ±100 for the full control effect; nearly all actives have a fitted effect of over 60% in size
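Kinetic colorimetric format: TGR-catalysed, NADPH-driven DTNB reduction monitored via TNB absorbance. Enzyme dispensed at 20 nM; compound exposure 15 min at room temperature before reaction start.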
LmPK inhibitor = blocks Leishmania mexicana pyruvate kinase activity; Q27686; purified LmPK, Kinase-Glo ATP luminescence, 1 h; Potency, µM (titrated, usually from 57.5 µM), for inactives: at the highest dose activity change, negative = inhibition, actives largely listed as inhibitors; 290,000 tested, 0.37% active; AID 1721; note: % is set by controls: 0 for no effect and ±100 for the full control effect
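Purified LmPK (0.1 nM) converted ADP (0.1 mM) to ATP with PEP (0.5 mM) in imidazole buffer pH 7.2 with KCl and MgCl2, 1 h at room temperature. ATP was read by Kinase-Glo luminescence; data normalized to uninhibited and no-enzyme controls.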
Tb PYK inh = inhibitors of Trypanosoma brucei pyruvate kinase | 410,000 tested, 0.12% active | Q57TT1 | Potency, µM (titrated, usually from 76.8 µM), for inactives: at the top dose activity, negative = inhibition, hits mostly inhibitors | TbPYK enzyme, Kinase-Glo Plus ATP luminescence, 45 min; note: % is set by controls: 0 for no effect and ±100 for the full control effect; nearly all actives have a fitted effect of over 50% in size
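T. brucei PYK with substrate was exposed to pin-transferred compounds across a concentration series, then started with 130 uM ADP (final). After 45 min at room temperature, Kinase-Glo Plus luminescence was read, normalized and curve-fitted.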
RE007 growth inh = less growth of the S. pombe RE007 Vpr strain; S. pombe RE007 Vpr strain, BacTiter-Glo ATP luminescence, 24 h; Potency, µM (titrated, usually from 92.2 µM), for inactives: at the top dose activity change, negative = less growth, most hits filed as inhibitors; 360,000 tested, 0.21% active; active = well fitted falling curve with a large enough effect; inconclusive = small, poorly fitted or top-dose-only effect; inactive = no such curve, though single readings can be large or run the other way; note: % is set by controls: 0 for no effect and ±100 for the full control effect; nearly all actives have a fitted effect of over 50% in size
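Fission yeast strain RE007, carrying one chromosomally integrated HIV-1 vpr copy, was seeded at OD 0.01 in PMG+AL medium with 23 nL pinned compound. After 24 h at 30 °C and 99% humidity, viability was read by BacTiter-Glo luminescence.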
Active calls of the source: *; ? = inconclusive; . = not tested or not shown; [ ] = remark or other dose. Unless noted, calls come from the whole dose curve; as a rule, active = well fitted curve in the direction sought with a large enough effect; inconclusive = small, poorly fitted or top-dose-only effect, or another doubt; inactive = no such curve, though single readings can be large; an effect the other way counts as inactive or inconclusive. Potency is the fitted concentration of half-maximal effect.

SMILES	NS1 function inh	FBPA Giardia inh	Sm TGR inh	LmPK inhibitor	Tb PYK inh	RE007 growth inh
CN(Cc1cnccn1)C(=O)C1CCC(=O)N(CCc2ccccc2)C1 (stereo not given)	13%	12%	-1%	4%	2%	1%
CCOc1ccccc1NC(=O)N1CCc2c(sc3c2CCCC3)C1c1ccccc1 (stereo not given)	.	.	1%	.	-3%	.
O=c1[nH][nH]c(=S)n1C1CCCCC1	9%	20µM*	-18%	?	2.5µM*	-1%
O=C(Cn1ccc(NC(=O)OCc2ccccc2)nc1=O)NCc1ccccn1	.	.	4%	.	-2%	-5%
CC1S/C(=N/N=C/c2ccco2)N(Cc2ccccc2)C1=O (stereo not given)	3%	-15%	35µM*	0%	-3%	-13%
COc1cccc(CN2CC(C(=O)NCCc3ccc(C)o3)CCC2=O)c1 (stereo not given)	9%	.	13µM*	-3%	2%	14%
Cc1ccc(/C=C/C(=O)c2ccc(C)cc2)cc1	-16%	-10%	3%	-8%	-1%	1%
O=C(COC(=O)CCc1c[nH]c(=O)[nH]1)Nc1ccccc1	?	?	40µM*	-6%	6%	-4%
Cc1nonc1NCn1nnc2ccccc21	11%	0%	35µM*	-4%	-1%	17%
CCOC(=O)CNC1CC(=O)N(c2ccc(Br)cc2)C1=O (stereo not given)	-4%	2%	10µM*	-12%	0%	13µM*
O=[N+]([O-])c1ccc(O)c(C=Nc2ccc3oc(Cc4ccc(Cl)cc4)nc3c2)c1	.	?	50µM*	0%	.	.
CCOC(=O)N1CCN(C(=O)c2ccc3c(=O)n(CC4CCCO4)c(=S)[nH]c3c2)CC1 (stereo not given)	0%	-10%	0%	-4%	-6%	7%
CCN(CCCNC(=O)CN1N=C(c2ccccc2)CCC1=O)c1cccc(C)c1	.	.	10%	.	-11%	.
Cc1oc(-c2nc3ccccc3n2C)cc1C(=O)c1ccccc1	-80%	-27%	25µM*	13µM*	32µM*	?
O=C(NCc1cccs1)[C@@H]1CSC2c3ccccc3C(=O)N21 (stereo not given in full)	14%	-3%	18%	5%	-6%	-13%
COC(=O)c1ccc([C@H]2C=C(C(=O)O)O[C@@H](OCc3ccc(CO)cc3)C2)cc1	-9%	13%	10µM*	-2%	-3%	0%
Cc1ccc(NC(=O)CCSc2nc(-c3ccc4c(c3)OCO4)cc(C(F)(F)F)n2)cc1	.	.	9%	.	2%	.
Cc1cc(Cl)ccc1-n1c(-c2cccnc2)n[nH]c1=S	-3%	-23%	10%	8.9µM*	14µM*	12%
COc1cc(/C=C2/C(=O)ON=C2c2ccccc2)ccc1O	11%	-3%	25µM*	-12%	-25%	-11%
CCOC(=O)c1ccc(N2C(=O)CC(N3CCC(C#N)(c4ccccc4)CC3)C2=O)cc1 (stereo not given)	-53%	-2%	45µM*	6%	-6%	22µM*
COc1ccc(-n2cnnc2SC(C)C(=O)Nc2cccc([N+](=O)[O-])c2)cc1 (stereo not given)	9%	4%	-1%	3%	-11%	3%
CC(=O)Nc1cccc(NC(=O)C(=O)NCCc2csc3nc(-c4ccccc4F)nn23)c1	.	.	-1%	.	2%	.
CCOC(=O)c1c(C)oc2cc(Br)c(O)c(Br)c12	-163%	-7%	18%	7%	-4%	-14%
COC(=O)CCCC1=CC2=CC(=O)C(C)(OC(=O)c3cccs3)C(=O)C2=CN1Cc1ccco1 (stereo not given)	7%	?	35µM*	4%[11.5 µM]	-4%	-13%
COc1ccc2cc(C3CC(c4ccco4)=NN3S(=O)(=O)c3ccccc3)c(Cl)nc2c1 (stereo not given)	?	-3%	0%	-2%	1%	-1%
SMILES	NS1 function inh	FBPA Giardia inh	Sm TGR inh	LmPK inhibitor	Tb PYK inh	RE007 growth inh
O=C(CCCCCn1c(=O)[nH]c2ccccc2c1=O)N1CCN(c2ccc(Cl)cc2)CC1	.	.	4%	.	-1%	.
COc1ccc(C(=O)N2CCn3c(C)ccc3C2C)cc1 (stereo not given)	11%	?	28µM*	-1%	4%	-10%
Cc1nc(-c2ccc(S(=O)(=O)Nc3cc(Cl)ccc3C)cc2)co1	.	.	16%	.	3%	.
O=C(CCl)N(c1ccccc1)c1c[nH]c2ccccc12	-12%	-1%	3.2µM*	4%	-17%	?
CCOc1ccc(N(CC(=O)NCc2ccco2)S(C)(=O)=O)cc1	-1%	8%	50µM*	-3%	5%	8%
Cc1nc2ccc(S(=O)(=O)N(CC(=O)Nc3cccc(C)c3C)Cc3ccccc3)cc2s1	.	.	4%	.	0%	.
CCCCCCCCCCC[N+](C)(C)CC/C=C1/c2ccccc2Sc2ccc(Cl)cc21	-89%	12%	1.8µM*	-1%	-5%	.
COc1ccc(C(=O)Nc2cc(OC)cc(OC)c2)cc1	-18%	-14%	7%	14µM*	-5%	-10%
Cc1ccccc1CC1(CO)CCCN(Cc2ccccc2Cl)C1 (stereo not given)	18%	5%	25µM*	0%	-5%	1%
COC(=O)N1[C@H](C)C=C[C@]1(Cc1ccccc1)C(=O)OC	.	1%	.	.	0%	-1%
CCOc1ccc(OCC)c(NC(=O)c2nnn(CC(=O)Nc3cc(Cl)ccc3OC)c2N)c1	.	.	4%	.	5%	.
Cc1ccc(C)c2[nH]c(=O)c(CN(CC3CCCO3)C(=S)NCc3ccco3)cc12 (stereo not given)	26%	-7%	28µM*	4%	-16%	-8%
COC(=O)C1=C(C)N(c2ccc(C)c(C)c2)/C(=C/c2ccco2)C1=O	.	-10%	35µM*	9%	1%	-4%
CCC(=O)N1CCc2cc(CNS(=O)(=O)c3ccccc3F)ccc21	.	.	1%	.	2%	.
COC(=O)C1=C(O)/C(=C\c2ccc(CNS(=O)(=O)c3ccccc3)o2)N=C1C	5%	?	40µM*	1%	-16%	18%
CCCCNC(=O)C(CC)Sc1nnc(-c2cccc(F)c2)c(-c2cccc(F)c2)n1 (stereo not given)	.	.	13%	.	0%	.
CCOc1ccc(NC(=O)c2ccc(-c3cccc(Cl)c3C)o2)cc1	.	.	-14%	.	-6%	.
Cc1cc(Nc2ccc(Br)cc2)nc(C)n1	.	.	-5%	.	1%	.
CCC(=O)Nc1ccc2c(c1)nc1n2CCN(C2CCCCC2)C1	6%	-30%	?	-11%	0%	-18%
Cc1oc(/C=N/NC(=O)CN(c2ccccc2Cl)S(C)(=O)=O)cc1Br	5%	-7%	?	4%	-7%	8%
CN1CC[C@]23c4c5ccc(O)c4OC2C(O)CCC3[C@H]1C5 (stereo not given in full)	.	.	.	.	0%[157 µM]	.
